From PubChem BioAssay (EPA / NIEHS)
Active and inactive are the calls of the source. Rule for the calls: active = hit-call score of the fitted dose curve at least 0.9, where 1 is the maximum; inactive = score below 0.9.

experiment: BSK_BE3C_SRB: Viability Assessment in the BioMAP Diversity Plus: BE3C Assay (AID 2283028); conditions: primary human bronchial epithelial cells
Description: BSK_BE3C is a cell-based, multiplexed-readout assay that uses bronchial epithelial cell, a human lung primary cell, with measurements taken at 24 hours after chemical dosing in a 96-well plate.BSK_BE3C_SRB is an assay component measured in the BSK_BE3C assay. It measures 0.1% sulforhodamine related to cell death using Sulforhodamine staining technology.Data from the assay component BSK_BE3C_SRB was analyzed into 1 assay endpoint. This assay endpoint, BSK_BE3C_SRB, was analyzed with bidirectional fitting relative to DMSO as the negative control and baseline of activity. Using a type of viability reporter, gain or loss-of-signal activity can be used to understand changes in the signaling. Furthermore, this assay endpoint can be referred to as a primary readout, because this assay has produced multiple assay endpoints where this one serves a signaling function. To generalize the intended target to other relatable targets, this assay endpoint is annotated to the cell morphology intended target family, where the subfamily is cell conformation.
The levels of cell surface (or secreted, indicated by the prefix "s") biomarker endpoints were measured by ELISA. Overt cytotoxicity to cells in confluent adherent cultures (all systems other than the BT system) was assessed by measuring total protein levels using sulforhodamine B (SRB) staining in parallel cultures at the time of biomarker measurements, indicated as SRB endpoints. For proliferation assays for adherent cell types, individual cell types are cultured at sub-confluence and relative cell numbers quantified by SRB staining at time points optimized for each system (48 h: 3C and CASM3C systems; 72 h: BT and HDF3CGF systems; 96 h: SAg system). SRB was performed by staining cells with 0.1% SRB after fixation with 10% TCA and reading wells at 560 nm.Viability and proliferation of PBMC (T cells) was quantified by Alamar Blue reduction for the SAg and BT systems. For PBMC viability (referred to as PBMC Cytotoxicity within the assay endpoint names), cells were plated (75,000/well in a 96-well plate) and then chemical samples added for 1 h before addition of activators, SEB and TSST-1 (20 ng/mL final concentration each). Cells were incubated for 90 h. Then, Alamar Blue (20 uL/well) (Invitrogen, Cat DAL1100) was added for 6 h, and the plates were read with a fluorescence microplate reader at 546/580 nm (excitation/emission). For PBMC proliferation, cells were plated and activated as above but incubated for only 16 h prior to addition of Alamar Blue. Plates were read after 6 h.

Structure (SMILES) | outcome
OCCOCCOCCO | inactive
O=C(O)c1ccc2c(c1)nc(C(=O)NC1CCN(C3CC3)CC1)n2Cc1cc(-c2ccc(Cl)s2)on1 | inactive
CC(C)CC(C)O (stereo not given) | inactive
FC(F)(F)COC(OCC(F)(F)F)OCC(F)(F)F | inactive
O=c1[nH]cnc2c1ncn2[C@H]1CC[C@@H](CO)O1 | inactive
O=C(O)[C@H](O)[C@@H](O)C(=O)O | inactive
OCCC(F)(F)C(F)(F)C(F)(F)C(F)(F)F | inactive
COCc1nnc(-c2ccc[n+]([O-])c2)n1-c1c(Cl)c(Cl)cc2[nH]c(=O)c(=O)[nH]c12 | inactive
CNC(C)=O | inactive
NNC(=O)c1ccncc1 | inactive
FC(F)(F)C(F)(F)C(F)(F)C(F)(F)C(F)(F)C(F)(F)I | inactive
O=C(O)c1cccc(C(=O)O)c1 | inactive
Cc1nc(-c2ccccn2)ncc1C(=O)Nn1cc(C)c2cc(F)ccc21 | inactive
OC(CCl)CCl | inactive
C[C@]12C=CC(=O)C=C1CC[C@H]1[C@@H]3C[C@@H](O)[C@](O)(C(=O)CO)[C@@]3(C)C[C@H](O)[C@@]12F | inactive
OCCNCCO | inactive
OC[C@H]1O[C@@](CO)(O[C@H]2O[C@H](CO)[C@@H](O)[C@H](O)[C@H]2O)[C@@H](O)[C@@H]1O | inactive
CCCCCCOC(=O)CC(CC(=O)OCCCCCC)(OC(=O)CCC)C(=O)OCCCCCC | inactive
C=CN1CCCC1=O | inactive
Cc1ncc([C@@H](CCCCCCc2ccc3c(n2)NCCC3)CC(=O)O)cn1 | inactive

Structure (SMILES) | outcome
OC(O)(C(F)C(O)(O)C(F)(F)F)C(F)(F)F | inactive
CC(C)C(=O)Nc1ccc([N+](=O)[O-])c(C(F)(F)F)c1 | inactive
CCc1ccc(O)c(C(C)(C)C)c1 | inactive
Cn1cc[nH]c1=S | inactive
O=C1CN(N=Cc2ccc([N+](=O)[O-])o2)C(=O)N1 | inactive
CCOc1ccc2[nH]cc(C(=O)NCc3ccccc3)c(=O)c2n1 | inactive
CC(C)CCCCCCOC(=O)C1CCCCC1C(=O)OCCCCCCC(C)C (stereo not given) | inactive
OCc1ccccc1 | inactive
OC[C@H]1O[C@@H]2O[C@H]3[C@H](O)[C@@H](O)[C@@H](O[C@H]4[C@H](O)[C@@H](O)[C@@H](O[C@H]5[C@H](O)[C@@H](O)[C@@H](O[C@H]6[C@H](O)[C@@H](O)[C@@H](O[C@H]7[C@H](O)[C@@H](O)[C@@H](O[C@H]1[C@H](O)[C@H]2O)O[C@@H]7CO)O[C@@H]6CO)O[C@@H]5CO)O[C@@H]4CO)O[C@@H]3CO | inactive
O=S(=O)(O)c1ccc(N=Nc2c(O)ccc3cc(S(=O)(=O)O)ccc23)cc1 | inactive
S=P(N1CC1)(N1CC1)N1CC1 | inactive
CC(=O)c1ccccc1 | inactive
CCCCCCCCN(C)C | inactive
c1ccc(C(O[C@@H]2CCCN(CCc3ccc4c(c3)OCO4)C2)c2ccccc2)cc1 | inactive
CCCCCCCCCCCCCCO | inactive
CCCc1ccccc1 | inactive
CCCCN1C(=O)[C@@H]([C@H](O)C2CCCCC2)NC(=O)C12CCN(Cc1ccc(Oc3ccc(C(=O)O)cc3)cc1)CC2 | inactive
CC1(C)C(=O)N(Cl)C(=O)N1Cl | inactive
CC(C)c1nnc2ccc(-c3ocnc3-c3cc(F)ccc3F)cn12 | inactive
O=C(O)c1cccc(C[C@@H]2COc3ccc(OCc4nc5cc(F)ccc5s4)cc3[C@@H]2O)c1 | inactive
